Here are results for seven sequences from paper PMC7862700, “An all-to-all approach to the identification of sequence-specific readers for epigenetic DNA modifications on cytosine”.

Common to all, as to test: DAPPL (digital affinity profiling via proximity ligation, sequencing); 10 mM Tris-HCl pH 7.5, 50 mM NaCl, 1 mM DTT, 4% glycerol, room temperature, 30 min; GST-TFs on glutathione beads, 16-mer random dsDNA library, 0.1% formaldehyde crosslink after washing; high values mean tight binding
Common to all, as to conditions: protein: recombinant; tags: N-terminal GST; dsDNA, one strand shown

In one experiment the target is T1, ERF (Homo sapiens, UniProt P50548 1-548).
T1 sequence: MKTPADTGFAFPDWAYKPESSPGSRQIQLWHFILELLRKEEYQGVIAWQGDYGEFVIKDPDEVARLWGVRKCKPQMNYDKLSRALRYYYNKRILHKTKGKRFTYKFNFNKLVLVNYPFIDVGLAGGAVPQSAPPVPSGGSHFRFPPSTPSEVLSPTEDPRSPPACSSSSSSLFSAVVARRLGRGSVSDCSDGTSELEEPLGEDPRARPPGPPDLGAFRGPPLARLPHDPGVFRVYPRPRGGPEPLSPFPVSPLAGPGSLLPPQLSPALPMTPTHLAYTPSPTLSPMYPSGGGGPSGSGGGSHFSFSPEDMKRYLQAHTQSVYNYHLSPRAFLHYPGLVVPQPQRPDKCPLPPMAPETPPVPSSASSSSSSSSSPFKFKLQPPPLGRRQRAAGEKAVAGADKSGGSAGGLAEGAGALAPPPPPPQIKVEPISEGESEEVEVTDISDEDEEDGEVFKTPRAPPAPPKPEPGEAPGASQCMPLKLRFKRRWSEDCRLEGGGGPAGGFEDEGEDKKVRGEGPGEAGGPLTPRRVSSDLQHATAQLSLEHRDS
In a few lines:
(§1)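 Binding signal is defined as a hexamer's read frequency for one factor over its frequency for the tag-only sample. To obtain reads, GST-fused human transcription factors were expressed in yeast, captured on glutathione beads, barcoded with DNA and pooled with that sample. Pools met 200 nmole of a 16-mer random double-stranded DNA library in Tris/NaCl/DTT/glycerol buffer for 30 min at room temperature before washing, 0.1% formaldehyde crosslinking, proximity ligation (BsaI/T4 ligase, 1 h, 37 °C), PCR and Illumina NextSeq500 sequencing.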

Another experiment has as its target T2, ETV3L (Homo sapiens, UniProt Q6ZN32 1-361).
T2 sequence: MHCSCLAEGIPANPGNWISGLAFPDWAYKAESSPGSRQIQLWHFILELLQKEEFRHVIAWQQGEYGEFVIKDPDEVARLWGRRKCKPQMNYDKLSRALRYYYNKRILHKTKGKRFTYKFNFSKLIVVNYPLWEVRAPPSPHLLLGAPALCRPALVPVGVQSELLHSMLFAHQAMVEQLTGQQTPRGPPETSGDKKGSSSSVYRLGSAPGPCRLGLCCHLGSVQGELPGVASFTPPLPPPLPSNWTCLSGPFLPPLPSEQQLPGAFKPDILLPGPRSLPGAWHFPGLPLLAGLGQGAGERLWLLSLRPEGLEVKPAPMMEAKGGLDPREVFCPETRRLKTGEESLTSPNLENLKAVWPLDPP
In a few lines: as §1

The target of another experiment is T3, ETS2 (Homo sapiens, UniProt P15036 1-469).
T3 sequence: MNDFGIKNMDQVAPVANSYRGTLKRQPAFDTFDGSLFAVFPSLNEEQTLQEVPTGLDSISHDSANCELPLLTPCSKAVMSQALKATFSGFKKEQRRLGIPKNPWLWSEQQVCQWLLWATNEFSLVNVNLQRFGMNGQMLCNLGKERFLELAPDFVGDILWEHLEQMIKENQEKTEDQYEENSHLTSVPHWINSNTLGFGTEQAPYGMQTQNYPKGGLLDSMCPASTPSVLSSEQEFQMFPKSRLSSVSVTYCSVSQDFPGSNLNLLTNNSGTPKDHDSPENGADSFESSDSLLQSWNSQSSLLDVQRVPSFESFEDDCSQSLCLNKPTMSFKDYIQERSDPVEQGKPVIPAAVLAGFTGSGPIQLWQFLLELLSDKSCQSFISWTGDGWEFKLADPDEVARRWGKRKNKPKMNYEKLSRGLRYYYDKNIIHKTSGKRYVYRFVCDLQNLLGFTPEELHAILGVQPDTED
The method, boiled down:
as §1

The next experiment has as its target T4, SPDEF (Homo sapiens, UniProt O95238 1-335).
T4 sequence: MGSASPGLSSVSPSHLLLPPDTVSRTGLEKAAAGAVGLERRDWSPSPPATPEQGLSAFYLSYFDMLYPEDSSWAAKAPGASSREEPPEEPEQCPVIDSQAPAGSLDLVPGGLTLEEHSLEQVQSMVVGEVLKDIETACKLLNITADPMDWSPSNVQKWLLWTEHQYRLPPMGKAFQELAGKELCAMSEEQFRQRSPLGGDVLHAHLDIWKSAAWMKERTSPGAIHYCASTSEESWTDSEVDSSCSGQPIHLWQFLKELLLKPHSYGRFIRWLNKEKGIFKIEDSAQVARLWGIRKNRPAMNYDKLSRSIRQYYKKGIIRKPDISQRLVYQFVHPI
In a few lines: as §1

Another experiment concerns the target T5, ETV7 (Homo sapiens, UniProt Q9Y603 1-341).
T5 sequence: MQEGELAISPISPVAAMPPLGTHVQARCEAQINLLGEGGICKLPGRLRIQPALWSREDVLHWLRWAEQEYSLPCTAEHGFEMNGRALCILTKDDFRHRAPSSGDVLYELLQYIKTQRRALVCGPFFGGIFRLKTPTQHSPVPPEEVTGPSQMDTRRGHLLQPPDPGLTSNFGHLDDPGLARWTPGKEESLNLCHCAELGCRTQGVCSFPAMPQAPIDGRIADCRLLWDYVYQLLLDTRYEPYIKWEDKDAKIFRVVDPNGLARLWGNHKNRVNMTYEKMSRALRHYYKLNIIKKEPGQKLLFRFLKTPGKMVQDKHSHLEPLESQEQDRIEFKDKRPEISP
The method, boiled down: as §1

For a further experiment, the target named is T6, ELF5 (Homo sapiens, UniProt Q9UKW6-2 1-255).
T6 sequence: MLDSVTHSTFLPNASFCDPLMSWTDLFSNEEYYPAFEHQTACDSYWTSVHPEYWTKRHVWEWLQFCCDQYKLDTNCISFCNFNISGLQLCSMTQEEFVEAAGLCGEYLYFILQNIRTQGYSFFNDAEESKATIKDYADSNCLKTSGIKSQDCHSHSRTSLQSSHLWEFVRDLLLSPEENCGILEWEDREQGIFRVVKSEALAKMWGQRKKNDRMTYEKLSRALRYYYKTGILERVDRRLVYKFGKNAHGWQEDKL
In a few lines: as §1

For another experiment, the target named is T7, ETV3 (Homo sapiens, UniProt P41162-2 1-143).
T7 sequence: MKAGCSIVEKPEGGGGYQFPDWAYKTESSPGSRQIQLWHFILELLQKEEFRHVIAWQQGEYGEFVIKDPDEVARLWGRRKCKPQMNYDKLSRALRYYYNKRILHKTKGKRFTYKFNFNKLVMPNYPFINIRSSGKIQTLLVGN
The method, boiled down: as §1

In a further experiment the target is ETV6 (Homo sapiens, UniProt P41212 1-452). The method, boiled down: as §1
Chain of ETV6 (P41212 whole entry): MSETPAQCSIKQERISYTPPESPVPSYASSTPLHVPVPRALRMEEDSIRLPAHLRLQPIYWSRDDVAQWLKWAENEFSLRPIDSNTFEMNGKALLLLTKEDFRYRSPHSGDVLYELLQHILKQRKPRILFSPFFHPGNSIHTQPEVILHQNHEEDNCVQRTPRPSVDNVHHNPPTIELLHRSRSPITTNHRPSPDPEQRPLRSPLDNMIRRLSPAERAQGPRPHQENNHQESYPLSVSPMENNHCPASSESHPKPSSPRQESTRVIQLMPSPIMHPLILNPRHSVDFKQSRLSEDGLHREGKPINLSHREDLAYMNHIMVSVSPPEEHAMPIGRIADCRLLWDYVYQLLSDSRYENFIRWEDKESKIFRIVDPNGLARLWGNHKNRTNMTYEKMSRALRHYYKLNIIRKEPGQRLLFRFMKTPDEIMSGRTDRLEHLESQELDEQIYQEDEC

CTATCC: the binding signal is 1.38 fold enrichment (6-mer frequency, TF over GST control) with ERF; 1.4 fold enrichment (6-mer frequency, TF over GST control) in the experiment with ETV3L; 1.35 fold enrichment (6-mer frequency, TF over GST control) in the experiment with ETS2; 1.63 fold enrichment (6-mer frequency, TF over GST control) with SPDEF; 1.46 fold enrichment (6-mer frequency, TF over GST control) in the experiment with ETV7; 1.45 fold enrichment (6-mer frequency, TF over GST control) with ELF5. The binding signal with ETV3 is 1.27 fold enrichment (6-mer frequency, TF over GST control); with ETV6, 1.32 fold enrichment (6-mer frequency, TF over GST control).
ATGTAT: the binding signal in the experiment with ERF was 1.47 fold enrichment (6-mer frequency, TF over GST control); with ETV3L, 1.48 fold enrichment (6-mer frequency, TF over GST control); in the experiment with ETS2 it was 1.34 fold enrichment (6-mer frequency, TF over GST control); with SPDEF it was 1.65 fold enrichment (6-mer frequency, TF over GST control); with ETV7, 1.47 fold enrichment (6-mer frequency, TF over GST control); with ELF5 it was 1.31 fold enrichment (6-mer frequency, TF over GST control). In addition, the binding signal with ETV3 was 1.42 fold enrichment (6-mer frequency, TF over GST control); with ETV6, 1.32 fold enrichment (6-mer frequency, TF over GST control).
Regarding ACCAAC, the binding signal in the experiment with ERF was 1.24 fold enrichment (6-mer frequency, TF over GST control); with ETV3L, 1.13 fold enrichment (6-mer frequency, TF over GST control); with ETS2, 1.15 fold enrichment (6-mer frequency, TF over GST control); with SPDEF, 1.22 fold enrichment (6-mer frequency, TF over GST control); with ETV7, 1.13 fold enrichment (6-mer frequency, TF over GST control); with ELF5, 1.13 fold enrichment (6-mer frequency, TF over GST control). In addition, the binding signal with ETV3 is 1.24 fold enrichment (6-mer frequency, TF over GST control); in the experiment with ETV6 it was 1.2 fold enrichment (6-mer frequency, TF over GST control).
Take CGAAGC: the binding signal was 1.38 fold enrichment (6-mer frequency, TF over GST control) with ERF; 1.2 fold enrichment (6-mer frequency, TF over GST control) with ETV3L; 1.33 fold enrichment (6-mer frequency, TF over GST control) with ETS2; 1.18 fold enrichment (6-mer frequency, TF over GST control) with SPDEF; 1.44 fold enrichment (6-mer frequency, TF over GST control) in the experiment with ETV7; 1.19 fold enrichment (6-mer frequency, TF over GST control) with ELF5. Further, the binding signal with ETV3 was 1.34 fold enrichment (6-mer frequency, TF over GST control); with ETV6, 1.14 fold enrichment (6-mer frequency, TF over GST control).
On to TTCGAT, for which the binding signal with ERF was 1.4 fold enrichment (6-mer frequency, TF over GST control); with ETV3L it was 1.33 fold enrichment (6-mer frequency, TF over GST control); with ETS2 it was 1.33 fold enrichment (6-mer frequency, TF over GST control); with SPDEF, 1.18 fold enrichment (6-mer frequency, TF over GST control); in the experiment with ETV7 it was 1.22 fold enrichment (6-mer frequency, TF over GST control); with ELF5 it was 1.2 fold enrichment (6-mer frequency, TF over GST control). The binding signal in the experiment with ETV3 was 1.24 fold enrichment (6-mer frequency, TF over GST control); with ETV6, 1.14 fold enrichment (6-mer frequency, TF over GST control).
As to CCGTCA, the binding signal with ERF was 1.08 fold enrichment (6-mer frequency, TF over GST control); with ETV3L, 1.28 fold enrichment (6-mer frequency, TF over GST control); with ETS2, 1.28 fold enrichment (6-mer frequency, TF over GST control); in the experiment with SPDEF it was 1.38 fold enrichment (6-mer frequency, TF over GST control); in the experiment with ETV7, 1.26 fold enrichment (6-mer frequency, TF over GST control); with ELF5, 1.22 fold enrichment (6-mer frequency, TF over GST control). For the same sequence, the binding signal with ETV3 was 1.19 fold enrichment (6-mer frequency, TF over GST control); with ETV6, 1.25 fold enrichment (6-mer frequency, TF over GST control).
Consider CACCAT, for which the binding signal in the experiment with ERF was 1.12 fold enrichment (6-mer frequency, TF over GST control); with ETV3L, 1.16 fold enrichment (6-mer frequency, TF over GST control); in the experiment with ETS2 it was 1.08 fold enrichment (6-mer frequency, TF over GST control); with SPDEF, 1.02 fold enrichment (6-mer frequency, TF over GST control); with ETV7, 1.15 fold enrichment (6-mer frequency, TF over GST control); with ELF5, 1.1 fold enrichment (6-mer frequency, TF over GST control). Besides, the binding signal with ETV3 is 1.05 fold enrichment (6-mer frequency, TF over GST control); with ETV6 it was 1.04 fold enrichment (6-mer frequency, TF over GST control).
